From PMC7862700, “An all-to-all approach to the identification of sequence-specific readers for epigenetic DNA modifications on cytosine”

Key:
Test in all cases: DAPPL (digital affinity profiling via proximity ligation, sequencing); 10 mM Tris-HCl pH 7.5, 50 mM NaCl, 1 mM DTT, 4% glycerol, room temperature, 30 min; GST-TFs on glutathione beads, 16-mer random dsDNA library, 0.1% formaldehyde crosslink after washing; high values mean tight binding
Conditions in all cases: protein: recombinant; tags: N-terminal GST; dsDNA, one strand shown
[1] = molecular target: T1, ELK1 (Homo sapiens, UniProt P19419 1-428)
T1 sequence: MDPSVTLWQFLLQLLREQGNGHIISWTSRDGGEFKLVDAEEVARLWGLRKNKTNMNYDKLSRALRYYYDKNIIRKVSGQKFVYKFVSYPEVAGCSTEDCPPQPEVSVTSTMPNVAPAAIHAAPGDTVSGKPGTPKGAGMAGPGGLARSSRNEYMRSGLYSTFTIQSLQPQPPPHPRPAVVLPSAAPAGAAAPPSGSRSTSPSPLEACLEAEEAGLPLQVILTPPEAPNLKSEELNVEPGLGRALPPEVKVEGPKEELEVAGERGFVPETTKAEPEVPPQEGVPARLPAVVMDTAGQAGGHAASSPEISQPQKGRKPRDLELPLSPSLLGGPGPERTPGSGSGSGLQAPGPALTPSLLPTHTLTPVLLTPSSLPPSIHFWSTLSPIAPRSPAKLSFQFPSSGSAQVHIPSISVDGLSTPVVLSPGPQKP
Outline: (§1)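 Binding signal is each hexamer's read frequency for a factor divided by its frequency in the tag-only sample. The factors were GST-fused human transcription factors from yeast, captured on glutathione beads, DNA-barcoded and pooled with that sample. Pools were incubated with 200 nmole of a random double-stranded 16-mer DNA library in Tris/NaCl/DTT/glycerol buffer at room temperature for 30 min, then washed, crosslinked with 0.1% formaldehyde, proximity-ligated with BsaI/T4 ligase (1 h, 37 °C), PCR-amplified and sequenced on an Illumina NextSeq500.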

[2] = molecular target: T2, GABPA (Homo sapiens, UniProt Q06546 1-454)
T2 sequence: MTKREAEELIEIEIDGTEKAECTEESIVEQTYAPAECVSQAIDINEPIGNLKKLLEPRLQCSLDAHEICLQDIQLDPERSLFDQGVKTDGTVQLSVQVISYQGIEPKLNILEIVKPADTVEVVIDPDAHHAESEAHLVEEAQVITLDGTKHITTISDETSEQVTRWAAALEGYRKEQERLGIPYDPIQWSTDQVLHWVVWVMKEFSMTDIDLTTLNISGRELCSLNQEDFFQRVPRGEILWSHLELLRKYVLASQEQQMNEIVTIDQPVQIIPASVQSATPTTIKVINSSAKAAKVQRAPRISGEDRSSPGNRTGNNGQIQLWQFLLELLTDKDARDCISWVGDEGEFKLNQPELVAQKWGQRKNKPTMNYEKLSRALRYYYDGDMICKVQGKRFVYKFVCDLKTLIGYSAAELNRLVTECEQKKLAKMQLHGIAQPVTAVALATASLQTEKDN
Outline: as §1

[3] = molecular target: T3, ERG (Homo sapiens, UniProt P11308 1-479)
T3 sequence: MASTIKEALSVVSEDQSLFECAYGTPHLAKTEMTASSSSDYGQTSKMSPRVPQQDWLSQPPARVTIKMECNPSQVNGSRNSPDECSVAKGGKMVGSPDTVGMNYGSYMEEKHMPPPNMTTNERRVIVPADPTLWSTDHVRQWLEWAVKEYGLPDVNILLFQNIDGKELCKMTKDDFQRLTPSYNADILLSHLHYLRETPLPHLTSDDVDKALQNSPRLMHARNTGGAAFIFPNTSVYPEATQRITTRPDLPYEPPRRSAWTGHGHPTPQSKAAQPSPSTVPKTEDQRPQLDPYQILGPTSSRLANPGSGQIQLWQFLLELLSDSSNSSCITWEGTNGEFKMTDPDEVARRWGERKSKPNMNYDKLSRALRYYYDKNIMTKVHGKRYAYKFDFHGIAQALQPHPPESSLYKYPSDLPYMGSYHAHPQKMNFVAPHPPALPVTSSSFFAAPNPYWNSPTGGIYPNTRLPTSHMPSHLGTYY
Outline: as §1

[4] = molecular target: ELF1 (Homo sapiens, UniProt P32519 1-619)
Outline: as §1

[5] = molecular target: T4, EHF (Homo sapiens, UniProt Q9NZC4 1-300)
T4 sequence: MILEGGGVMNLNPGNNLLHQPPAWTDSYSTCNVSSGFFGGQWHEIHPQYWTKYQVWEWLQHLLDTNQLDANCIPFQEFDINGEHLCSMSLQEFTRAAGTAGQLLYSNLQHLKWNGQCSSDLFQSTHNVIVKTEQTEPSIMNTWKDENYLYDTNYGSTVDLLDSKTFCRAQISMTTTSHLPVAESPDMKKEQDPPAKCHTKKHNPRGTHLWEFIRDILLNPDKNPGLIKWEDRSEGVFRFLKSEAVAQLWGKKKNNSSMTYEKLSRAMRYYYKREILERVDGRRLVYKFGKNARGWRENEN
Outline: as §1

[6] = molecular target: T5, FEV (Homo sapiens, UniProt Q99581 1-238)
T5 sequence: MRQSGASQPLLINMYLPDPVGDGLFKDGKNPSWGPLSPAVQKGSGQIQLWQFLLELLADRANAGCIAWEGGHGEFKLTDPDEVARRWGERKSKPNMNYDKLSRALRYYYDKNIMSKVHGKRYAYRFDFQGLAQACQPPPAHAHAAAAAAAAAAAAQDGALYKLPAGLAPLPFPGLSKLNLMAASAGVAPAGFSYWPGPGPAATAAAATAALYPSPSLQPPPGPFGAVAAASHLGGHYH
Outline: as §1

[7] = molecular target: ETV5 (Homo sapiens, UniProt P41161 1-510)
Outline: as §1

[8] = molecular target: ELF4 (Homo sapiens, UniProt Q99607 1-663)
Outline: as §1

[9] = molecular target: T6, ETV2 (Homo sapiens, UniProt O00321 1-342)
T6 sequence: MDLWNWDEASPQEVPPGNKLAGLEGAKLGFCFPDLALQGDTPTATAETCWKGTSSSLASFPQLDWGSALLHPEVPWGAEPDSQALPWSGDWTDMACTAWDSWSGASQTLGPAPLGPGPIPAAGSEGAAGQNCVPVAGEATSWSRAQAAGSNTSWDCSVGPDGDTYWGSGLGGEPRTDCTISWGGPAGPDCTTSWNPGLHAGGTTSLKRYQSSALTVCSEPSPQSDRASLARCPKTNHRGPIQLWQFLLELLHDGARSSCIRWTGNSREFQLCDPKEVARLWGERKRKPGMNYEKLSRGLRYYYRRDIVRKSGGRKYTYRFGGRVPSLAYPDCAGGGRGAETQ
Outline: as §1

[10] = molecular target: T7, ELF3 (Homo sapiens, UniProt P78545 1-371)
T7 sequence: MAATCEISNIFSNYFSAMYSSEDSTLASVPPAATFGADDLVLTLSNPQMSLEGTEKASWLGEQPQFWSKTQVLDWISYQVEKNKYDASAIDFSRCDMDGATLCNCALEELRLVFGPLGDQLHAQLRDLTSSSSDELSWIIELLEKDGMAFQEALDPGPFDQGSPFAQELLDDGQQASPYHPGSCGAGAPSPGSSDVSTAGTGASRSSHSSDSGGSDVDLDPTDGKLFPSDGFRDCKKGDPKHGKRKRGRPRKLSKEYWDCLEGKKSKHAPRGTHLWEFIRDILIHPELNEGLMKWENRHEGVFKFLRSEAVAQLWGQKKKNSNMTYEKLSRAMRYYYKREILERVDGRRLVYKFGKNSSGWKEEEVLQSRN
Outline: as §1

[11] = molecular target: ETV1 (Homo sapiens, UniProt P50549 1-477)
Outline: as §1

[12] = molecular target: T8, ETV3L (Homo sapiens, UniProt Q6ZN32 1-361)
T8 sequence: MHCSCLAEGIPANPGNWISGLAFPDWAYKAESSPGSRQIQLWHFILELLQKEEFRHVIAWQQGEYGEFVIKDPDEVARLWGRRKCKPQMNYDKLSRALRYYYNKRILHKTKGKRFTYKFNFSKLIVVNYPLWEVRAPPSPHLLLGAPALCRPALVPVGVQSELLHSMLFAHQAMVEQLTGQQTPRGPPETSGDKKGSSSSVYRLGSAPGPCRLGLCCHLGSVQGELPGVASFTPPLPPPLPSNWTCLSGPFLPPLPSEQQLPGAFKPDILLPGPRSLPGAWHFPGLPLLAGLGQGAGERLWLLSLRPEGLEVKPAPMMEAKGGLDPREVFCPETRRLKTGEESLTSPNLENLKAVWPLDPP
Outline: as §1

[13] = molecular target: T9, SPDEF (Homo sapiens, UniProt O95238 1-335)
T9 sequence: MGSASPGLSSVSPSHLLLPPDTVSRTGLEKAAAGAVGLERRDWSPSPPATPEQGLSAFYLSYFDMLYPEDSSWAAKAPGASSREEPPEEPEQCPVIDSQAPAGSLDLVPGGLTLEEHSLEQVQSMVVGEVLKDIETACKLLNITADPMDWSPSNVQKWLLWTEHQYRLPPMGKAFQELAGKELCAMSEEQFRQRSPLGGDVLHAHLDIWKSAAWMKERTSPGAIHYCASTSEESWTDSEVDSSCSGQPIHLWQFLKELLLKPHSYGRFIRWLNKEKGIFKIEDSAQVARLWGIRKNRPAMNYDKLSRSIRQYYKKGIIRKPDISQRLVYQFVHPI
Outline: as §1

[14] = molecular target: T10, ETV7 (Homo sapiens, UniProt Q9Y603 1-341)
T10 sequence: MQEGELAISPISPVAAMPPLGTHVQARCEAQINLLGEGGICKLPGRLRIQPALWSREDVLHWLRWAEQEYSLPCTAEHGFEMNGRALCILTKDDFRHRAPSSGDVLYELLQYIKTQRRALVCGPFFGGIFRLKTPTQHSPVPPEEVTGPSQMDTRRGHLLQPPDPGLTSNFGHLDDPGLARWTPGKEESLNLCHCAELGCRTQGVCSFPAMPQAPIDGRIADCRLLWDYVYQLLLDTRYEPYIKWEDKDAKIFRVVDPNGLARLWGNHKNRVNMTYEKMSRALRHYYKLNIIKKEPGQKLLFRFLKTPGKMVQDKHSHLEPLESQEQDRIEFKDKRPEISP
Outline: as §1

[15] = molecular target: T11, ETV3 (Homo sapiens, UniProt P41162-2 1-143)
T11 sequence: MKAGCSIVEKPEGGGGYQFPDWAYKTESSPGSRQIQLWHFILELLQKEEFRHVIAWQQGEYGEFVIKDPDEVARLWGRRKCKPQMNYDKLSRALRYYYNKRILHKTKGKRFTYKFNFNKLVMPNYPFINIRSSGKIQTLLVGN
Outline: as §1

[16] = molecular target: ETV6 (Homo sapiens, UniProt P41212 1-452)
Outline: as §1

Sequence of ELF1 (P32519 whole entry): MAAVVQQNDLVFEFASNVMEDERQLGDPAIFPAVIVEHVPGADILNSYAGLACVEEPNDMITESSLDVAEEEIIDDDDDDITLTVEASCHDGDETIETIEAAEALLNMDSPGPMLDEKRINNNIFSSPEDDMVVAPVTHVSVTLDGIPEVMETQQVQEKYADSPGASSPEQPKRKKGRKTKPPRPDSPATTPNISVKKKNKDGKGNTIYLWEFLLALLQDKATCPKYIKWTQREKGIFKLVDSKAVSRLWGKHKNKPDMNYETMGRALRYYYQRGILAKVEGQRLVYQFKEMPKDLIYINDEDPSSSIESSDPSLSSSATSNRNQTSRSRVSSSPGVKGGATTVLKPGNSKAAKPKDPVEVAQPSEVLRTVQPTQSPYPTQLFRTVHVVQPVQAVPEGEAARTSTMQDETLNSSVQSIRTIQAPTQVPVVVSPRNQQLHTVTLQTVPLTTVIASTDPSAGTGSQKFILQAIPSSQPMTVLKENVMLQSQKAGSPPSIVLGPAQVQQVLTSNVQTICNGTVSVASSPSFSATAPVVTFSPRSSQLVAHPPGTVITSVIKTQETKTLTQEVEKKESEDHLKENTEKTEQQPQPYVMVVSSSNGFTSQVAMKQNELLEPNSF
Sequence of ETV5 (P41161 whole entry): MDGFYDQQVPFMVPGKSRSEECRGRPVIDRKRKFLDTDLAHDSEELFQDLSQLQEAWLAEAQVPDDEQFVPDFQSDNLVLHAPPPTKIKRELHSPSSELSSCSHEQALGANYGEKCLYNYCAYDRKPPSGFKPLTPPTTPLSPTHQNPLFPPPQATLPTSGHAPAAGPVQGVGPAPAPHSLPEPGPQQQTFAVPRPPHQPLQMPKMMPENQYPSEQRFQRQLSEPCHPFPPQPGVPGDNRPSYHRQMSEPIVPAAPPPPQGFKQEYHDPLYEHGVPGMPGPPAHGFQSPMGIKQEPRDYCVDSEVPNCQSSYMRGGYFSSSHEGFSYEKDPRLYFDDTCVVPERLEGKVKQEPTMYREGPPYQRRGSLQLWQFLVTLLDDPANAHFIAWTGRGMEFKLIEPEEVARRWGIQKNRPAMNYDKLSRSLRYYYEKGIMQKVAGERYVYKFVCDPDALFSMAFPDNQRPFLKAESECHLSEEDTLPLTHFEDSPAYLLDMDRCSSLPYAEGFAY
Sequence of ETV6 (P41212 whole entry): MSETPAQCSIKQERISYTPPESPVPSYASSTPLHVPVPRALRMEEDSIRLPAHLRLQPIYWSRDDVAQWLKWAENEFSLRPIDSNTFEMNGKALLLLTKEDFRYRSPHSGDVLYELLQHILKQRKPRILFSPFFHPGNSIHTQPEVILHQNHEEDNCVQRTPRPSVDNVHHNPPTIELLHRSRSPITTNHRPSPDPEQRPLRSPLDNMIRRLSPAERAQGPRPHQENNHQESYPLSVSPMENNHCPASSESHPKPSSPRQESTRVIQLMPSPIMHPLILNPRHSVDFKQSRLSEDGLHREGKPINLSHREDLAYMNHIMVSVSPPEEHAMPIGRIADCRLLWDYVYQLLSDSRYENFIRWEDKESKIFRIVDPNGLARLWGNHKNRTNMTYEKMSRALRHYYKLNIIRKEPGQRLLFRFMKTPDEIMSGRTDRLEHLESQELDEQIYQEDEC
Sequence of ELF4 (Q99607 whole entry): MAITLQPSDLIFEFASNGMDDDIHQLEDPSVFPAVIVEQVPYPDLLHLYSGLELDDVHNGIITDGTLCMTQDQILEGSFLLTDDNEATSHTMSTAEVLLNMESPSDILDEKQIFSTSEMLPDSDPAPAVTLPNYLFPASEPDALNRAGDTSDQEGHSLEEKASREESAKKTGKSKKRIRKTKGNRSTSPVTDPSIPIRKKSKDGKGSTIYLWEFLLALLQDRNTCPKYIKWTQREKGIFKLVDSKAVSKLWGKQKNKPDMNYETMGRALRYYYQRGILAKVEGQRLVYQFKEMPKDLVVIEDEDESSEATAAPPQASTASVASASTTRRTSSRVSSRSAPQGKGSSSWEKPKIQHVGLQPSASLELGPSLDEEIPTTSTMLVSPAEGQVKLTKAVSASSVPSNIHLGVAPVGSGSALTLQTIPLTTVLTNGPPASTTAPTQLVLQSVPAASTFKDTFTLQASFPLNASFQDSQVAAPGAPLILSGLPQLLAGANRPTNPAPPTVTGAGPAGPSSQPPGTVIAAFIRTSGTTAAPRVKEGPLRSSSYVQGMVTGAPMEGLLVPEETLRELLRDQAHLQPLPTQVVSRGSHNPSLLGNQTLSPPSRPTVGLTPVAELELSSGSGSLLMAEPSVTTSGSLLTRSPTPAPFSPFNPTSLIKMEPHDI
Sequence of ETV1 (P50549 whole entry): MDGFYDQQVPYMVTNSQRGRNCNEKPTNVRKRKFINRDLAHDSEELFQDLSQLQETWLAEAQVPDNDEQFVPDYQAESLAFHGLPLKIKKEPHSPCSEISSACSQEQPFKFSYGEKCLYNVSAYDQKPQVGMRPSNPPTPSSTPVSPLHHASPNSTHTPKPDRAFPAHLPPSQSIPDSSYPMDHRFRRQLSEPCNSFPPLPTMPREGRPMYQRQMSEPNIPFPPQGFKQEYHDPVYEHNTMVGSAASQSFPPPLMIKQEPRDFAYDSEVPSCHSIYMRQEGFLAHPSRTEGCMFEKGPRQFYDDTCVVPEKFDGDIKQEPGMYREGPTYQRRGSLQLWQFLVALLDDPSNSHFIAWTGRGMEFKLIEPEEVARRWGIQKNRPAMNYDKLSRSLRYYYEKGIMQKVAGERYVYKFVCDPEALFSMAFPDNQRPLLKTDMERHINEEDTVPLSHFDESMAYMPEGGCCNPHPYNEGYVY

CGCCGG was tested, and the binding signal [1] was 1.21 fold enrichment (6-mer frequency, TF over GST control), the binding signal [2] was 1.14 fold enrichment (6-mer frequency, TF over GST control) and the binding signal [3] was 1.19 fold enrichment (6-mer frequency, TF over GST control). The binding signal [4] was 1.03 fold enrichment (6-mer frequency, TF over GST control), the binding signal [5] was 1.19 fold enrichment (6-mer frequency, TF over GST control) and the binding signal [6] was 1.4 fold enrichment (6-mer frequency, TF over GST control). The binding signal [7] was 1.15 fold enrichment (6-mer frequency, TF over GST control), the binding signal [8] was 1.02 fold enrichment (6-mer frequency, TF over GST control) and the binding signal [9] was 1.06 fold enrichment (6-mer frequency, TF over GST control). For the same sequence, the binding signal [10] was 1.13 fold enrichment (6-mer frequency, TF over GST control), the binding signal [11] was 1.02 fold enrichment (6-mer frequency, TF over GST control) and the binding signal [12] was 1.06 fold enrichment (6-mer frequency, TF over GST control). For the same sequence, the binding signal [13] was 1.05 fold enrichment (6-mer frequency, TF over GST control), the binding signal [14] was 1.08 fold enrichment (6-mer frequency, TF over GST control) and the binding signal [15] was 1.1 fold enrichment (6-mer frequency, TF over GST control). For the same sequence, the binding signal [16] was 1.05 fold enrichment (6-mer frequency, TF over GST control).
